According to PubChem BioAssay (NCI):
The panel holds about 83,000 compounds, 20% with a hit somewhere; the sample as a whole holds those more often.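 Step 1: grow cells in 96-well plates. Step 2: add test compound at a single concentration. Step 3: incubate 48 h. Step 4: record percent growth.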 A number with no mark means an inactive call. Active and inactive are the calls of the source. Rule for the calls: active = growth percent below 10; inactive = the rest.

Assays:
Experiment in all cases: NCI-60 one-dose screen, 48 h (100 = growth as untreated, 0 = no growth, -100 = all killed)
Conditions in all cases: 10 µM unless noted
HCT-15 colon = test system: HCT-15 colon
HT29 colon = test system: HT29 colon
SNB-75 CNS = test system: SNB-75 CNS
SNB-19 CNS = test system: SNB-19 CNS
U251 CNS = test system: U251 CNS
PC-3 prostate = test system: PC-3 prostate
SK-MEL-5 melanoma = test system: SK-MEL-5 melanoma
UACC-62 melanoma = test system: UACC-62 melanoma
LOX IMVI melanoma = test system: LOX IMVI melanoma
SK-MEL-28 melanoma = test system: SK-MEL-28 melanoma
SK-MEL-2 melanoma = test system: SK-MEL-2 melanoma
EKVX NSCLC = test system: EKVX NSCLC
SN12C renal = test system: SN12C renal
UO-31 renal = test system: UO-31 renal
TK-10 renal = test system: TK-10 renal
ACHN renal = test system: ACHN renal
CAKI-1 renal = test system: CAKI-1 renal
A498 renal = test system: A498 renal
CCRF-CEM leukemia = test system: CCRF-CEM leukemia
MOLT-4 leukemia = test system: MOLT-4 leukemia

Structure (SMILES) | growth (HCT-15 colon) | growth (HT29 colon) | growth (SNB-75 CNS) | growth (SNB-19 CNS) | growth (U251 CNS) | growth (PC-3 prostate) | growth (SK-MEL-5 melanoma) | growth (UACC-62 melanoma) | growth (LOX IMVI melanoma) | growth (SK-MEL-28 melanoma) | growth (SK-MEL-2 melanoma) | growth (EKVX NSCLC) | growth (SN12C renal) | growth (UO-31 renal) | growth (TK-10 renal) | growth (ACHN renal) | growth (CAKI-1 renal) | growth (A498 renal) | growth (CCRF-CEM leukemia) | growth (MOLT-4 leukemia)
NC(=O)c1ccc[n+](Cc2ccccc2)c1 | 96.7% | 101% | 95.1% | 106% | 92.8% | 94.6% | 97.6% | 99.7% | 95.6% | 103% | 110% | 94% | 101% | 93.8% | 108% | 103% | 97.9% | 74.5% | 93.9% | 49%
COc1ccc(C2=NNC(c3ccc(Oc4nc5c(c(=O)n(C)c(=O)n5C)n4C)c(OC)c3)C2)cc1 (stereo not given) | 93.8% | 95.5% | 78.7% | 87.6% | 83.2% | 101% | 85.3% | 81.2% | 91.4% | 97.1% | 99.4% | 97.7% | 85.2% | 81.2% | 107% | 93.7% | 102% | 91.9% | 82.8% | 76%
CCCCCCCCCCCCCCCCCC(=O)[O][Sn]([CH2]CCC)([CH2]CCC)[CH2]CCC | -82.6% (active) | -52.2% (active) | -96.8% (active) | -70.9% (active) | -89.3% (active) | -69.3% (active) | -99.9% (active) | -60.6% (active) | -92.7% (active) | -94.8% (active) | -60.7% (active) | -40.1% (active) | -47.2% (active) | -92.4% (active) | -93.6% (active) | -96.8% (active) | -86.5% (active) | -98% (active) | 1.06% (active) | 4.55% (active)
CCN1C(=O)C(C)C=C(C)C=C1C (stereo not given) | 99.9% | 111% | 104% | 109% | 111% | 123% | 98.1% | 103% | 103% | 116% | 102% | 114% | 112% | 86.8% | 105% | 102% | 107% | 112% | 102% | 92.4%
COc1ccc2nc3cc(Cl)ccc3c(NC(=O)CSc3ccc(Cl)cc3)c2c1 | -53.6% (active) | -78.3% (active) | -99.2% (active) | -86.4% (active) | -90.6% (active) | -81.8% (active) | -98% (active) | -80% (active) | -80.3% (active) | -96.8% (active) | -88.5% (active) | -62.4% (active) | -75.3% (active) | -96.1% (active) | -96.1% (active) | -94.6% (active) | -90.8% (active) | -99% (active) | 1.21% (active) | -52% (active)
O=[N+]([O-])c1ccc(N=Nc2c(NNc3ccc([N+](=O)[O-])cn3)cc(S(=O)(=O)O)c3ccccc23)nc1 | 68.7% | 40.8% | 91.9% | 95.6% | 68.7% | 67.7% | 92% | 86.4% | 57.9% | 104% | 108% | 91.1% | 81.5% | 52.1% | 88.4% | 57.4% | 64.1% | 77.2% | 65.1% | 70.9%
CCN(CC)Cc1cc(Nc2ccnc3ccc(OC)cc23)ccc1O | 32.4% | -24.3% (active) | 101% | 74.4% | 35% | 39.8% | 50.4% | 87.7% | 4.78% (active) | 105% | 26.5% | 67.1% | 56.6% | 2.04% (active) | 49.6% | 35.1% | 45.4% | 45.6% | 55.5% | 29.7%
COc1ccc2nc(C)cc(Sc3nc4ccccc4s3)c2c1 | 29.2% | 26.2% | 46.4% | 62% | 39.6% | 52.9% | 35.2% | 47.3% | 29.4% | 62.7% | -99.6% (active) | 42.1% | 40.5% | 16.7% | 61.4% | 33.7% | -41.8% (active) | 40.7% | 7.21% (active) | -21.2% (active)
